In assay [1] the target is Lysosomal acid glucosylceramidase (Homo sapiens) (UniProt P04062). As to the kind of experiment: Glucocerebrosidase-p2 (AID 348; in the data active = potency below about 10 µM; note: potency is the fitted concentration of half-maximal effect). As to conditions: purified GBA, blue fluorogenic substrate, 40 min. In outline: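 Normal human glucocerebrosidase (0.2 nM) with blue fluorogenic substrate (80 uM final) in citrate/phosphate pH 5.9 with 10mM sodium taurocholate, 0.01% tween-20; 40 min RT, NaOH/glycine stop; fluorescence Ex 365/Em 440; AC50 from a titration from 0.6 nM upwards.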
Sequence of Lysosomal acid glucosylceramidase (Homo sapiens) (P04062 whole entry, looked up): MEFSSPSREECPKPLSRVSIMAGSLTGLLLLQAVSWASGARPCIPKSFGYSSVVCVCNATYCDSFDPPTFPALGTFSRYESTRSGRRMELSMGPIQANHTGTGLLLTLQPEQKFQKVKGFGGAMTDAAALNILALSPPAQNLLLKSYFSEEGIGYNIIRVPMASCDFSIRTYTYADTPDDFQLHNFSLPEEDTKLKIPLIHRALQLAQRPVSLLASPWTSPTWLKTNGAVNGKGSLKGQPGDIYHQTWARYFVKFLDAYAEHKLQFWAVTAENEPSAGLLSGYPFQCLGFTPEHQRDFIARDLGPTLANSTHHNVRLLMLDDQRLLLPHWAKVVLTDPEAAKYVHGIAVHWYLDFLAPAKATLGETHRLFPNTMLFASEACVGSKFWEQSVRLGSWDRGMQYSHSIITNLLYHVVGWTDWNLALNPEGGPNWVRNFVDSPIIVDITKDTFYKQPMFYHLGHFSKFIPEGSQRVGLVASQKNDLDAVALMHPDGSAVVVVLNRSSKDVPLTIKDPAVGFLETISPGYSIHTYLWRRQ

The nature of assay [2]: AP1 Signaling Pathway (AID 357; active = well fitted curve in either direction with a large enough effect, not every such curve was filed as active;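 note: ME-180 reporter cells stimulated with EGF at its EC50 level; % is set by controls: 0 for no effect and ±100 for the full control effect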). Particulars: ME-180 AP-1-bla reporter, EGF-induced, beta-lactamase ratio, 5 h; at 7.69 µM (top of the series) unless noted. In outline: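 AP-1-bla ME-180 cells, Opti-MEM + 0.5% dialyzed FBS, plated overnight 37 °C. Cpd titration + EC50 EGF, 5 h 37 °C. CCF4 2.5 h RT; ex 405, em 460/530 ratio → %activity, AC50.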
Assay [3] addresses Cytochrome P450 1A2 (Homo sapiens) (UniProt P05177). As to the kind of experiment: p450-cyp1a2 (AID 410; calls by dose curve; note: potency is the fitted concentration of half-maximal effect;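 for activity change, negative = inhibition: -100% = full effect of reference inhibitor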). As to conditions: recombinant CYP1A2, luciferin-ME demethylation, luminescence; series mostly up to 57 µM. In outline:
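20nM CYP1A2, 100uM Luciferin-ME (=Km), 100mM KPO4; cpd 10 min RT; +NADPH regen, 60 min RT; stop/detect 20 min; luminescence. Normalized to furafylline 57 uM = full inhibition.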

Assay [4] can be described thus: NFAT Signaling Pathway (AID 444; active = well fitted curve in either direction with a large enough effect, not every such curve was filed as active;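 note: carbachol stimulus at about its EC50 of 1 µM final; % is set by controls: 0 for no effect and ±100 for the full control effect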). Particulars: Jurkat NFAT-bla M1, carbachol, beta-lactamase ratio, 5 h; at 7.69 µM (top of the series) unless noted. In outline: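 Jurkat cells with NFAT-driven β-lactamase reporter and co-expressed M1 receptor, stimulated with carbachol (final 1 uM, ~EC50), compound titration, 5 h at 37 °C. CCF4 loaded 1 h at RT; 460/530 nm ratio gave %activity and AC50.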

Assay [5] in a line: Stat Signaling Pathway (AID 446; active = well fitted curve in either direction with a large enough effect, not every such curve was filed as active;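 note: ME-180 cervical cancer cells given 40 pM IL-6 alongside compound; SIE-controlled beta-lactamase reporter measured as 460/530 nm FRET emission ratio; % is set by controls: 0 for no effect and ±100 for the full control effect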). Particulars: ME-180 SIE beta-lactamase reporter, IL-6 stimulated, 5 h; at 7.69 µM (top of the series) unless noted. In outline: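 Emission at 460 and 530 nm (excitation 405 nm) reports SIE-controlled beta-lactamase in ME-180 cells. Cells received compound with 40 pM IL-6 for 5 hrs at 37 C; data scaled between 300 pM IL-6 and 125 nM JAK-inhibitor controls.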

Assay [6] has as its target Glucocorticoid receptor (Homo sapiens) (UniProt P04150). As to the kind of experiment: GR-GFP Redistribution (AID 450;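 active = compounds whose dose series gives a full or clear partial fitted curve of increased nuclear translocation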; note: potency is the fitted concentration of half-maximal effect). As to conditions: U2OS GR-GFP nuclear translocation, laser cytometry, 2 h.
Assay [7] has the same target. As to the kind of experiment: GR-EFC Redistribution (AID 451; calls by dose curve; note: potency is the fitted concentration of half-maximal effect). Particulars: CHO-K1 GR-EFC translocation, beta-gal luminescence, 2 h. The method, boiled down: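 CHO-K1 cells expressing nuclear EA and GR-ED fragments of b-gal; compounds titrated up to 46 uM final, 2 h at 37 C. GR nuclear translocation read as complemented b-gal luminescence after 1 h RT detection.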
Assay [8] addresses Mitogen-activated protein kinase 10 (Mus musculus) (UniProt Q61831). Description: JNK3 AlphaScreen Assay (AID 530; active = well fitted curve in either direction with a large enough effect, not every such curve was filed as active;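 note: kinase came from lysate of stimulated human HepG2 cells; signal reports phosphorylation of biotinylated GST-cJun 1-79 at Ser73 with 10 µM ATP; % is set by controls: 0 for no effect and ±100 for the full control effect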). Particulars: JNK3 lysate, c-Jun phosphorylation; series mostly up to 57.1 µM. In outline:
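HepG2 lysate (IL-1b/TNFa pre-activated) + biotin-GST-cJun 1-79 + anti-pSer73 cJun; cpd titration, 15 min RT; ATP 10 uM start; Tris pH 7.6, MgCl2, DTT, vanadate; beads in EDTA buffer; AlphaScreen.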
(Alpha assays give light when donor and acceptor beads are brought close together.)

In assay [9] the target is 3',5'-cyclic-AMP phosphodiesterase 4B (Homo sapiens) (UniProt Q07343). As to the kind of experiment: qHTS Assay for Inhibitors of PDE-IV (AID 607; active = well fitted activation curve with a large enough effect in the main read-out, with a control signal flat, not every such curve was filed as active; note: % of control where 0% means no effect). As to conditions: HEK293 ACTOne CNG channel cells, membrane potential fluorescence; series mostly up to 22.9 µM. In outline: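 The readout is membrane depolarisation from a cAMP-sensing CNG channel, detected with a potential dye at ex 535/em 590. Cells were HEK293-derived (endogenous PDE-IV) at 1000 cells/well, titrated up to 22.9 uM final.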
Sequence of 3',5'-cyclic-AMP phosphodiesterase 4B (Homo sapiens) (Q07343 whole entry, looked up): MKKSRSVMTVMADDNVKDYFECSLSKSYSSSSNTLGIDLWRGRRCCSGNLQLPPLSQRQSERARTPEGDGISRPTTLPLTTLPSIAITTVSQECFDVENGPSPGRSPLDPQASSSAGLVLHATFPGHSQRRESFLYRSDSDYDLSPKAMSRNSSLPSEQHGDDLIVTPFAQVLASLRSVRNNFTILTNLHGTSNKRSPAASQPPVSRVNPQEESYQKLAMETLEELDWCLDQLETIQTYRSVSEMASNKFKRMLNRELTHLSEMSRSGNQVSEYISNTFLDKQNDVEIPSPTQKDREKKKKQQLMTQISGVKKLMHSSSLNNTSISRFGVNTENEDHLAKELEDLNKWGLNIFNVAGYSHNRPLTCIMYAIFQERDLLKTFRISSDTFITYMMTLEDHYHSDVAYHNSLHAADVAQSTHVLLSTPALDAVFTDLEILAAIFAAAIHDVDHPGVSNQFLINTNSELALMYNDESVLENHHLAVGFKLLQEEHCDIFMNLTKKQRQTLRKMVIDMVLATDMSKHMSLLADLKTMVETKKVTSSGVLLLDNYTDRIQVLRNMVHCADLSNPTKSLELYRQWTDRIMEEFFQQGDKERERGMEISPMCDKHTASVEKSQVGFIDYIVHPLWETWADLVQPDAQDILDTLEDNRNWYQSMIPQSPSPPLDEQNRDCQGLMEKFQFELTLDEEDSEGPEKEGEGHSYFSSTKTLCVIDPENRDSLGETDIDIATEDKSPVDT
(In general: qHTS replaces the single test concentration by a dilution series.)

For assay [10], the target named is Cytochrome P450 3A4 (Homo sapiens) (UniProt P08684). Description: qHTS Assay for Activators of Cytochrome P450 3A4 (AID 885). Note: nearly all actives have a fitted effect of over 65% in size. Particulars: recombinant CYP3A4, Luciferin-PPXE luminescence, 60 min; series mostly up to 57.1 µM. In outline: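 Activators are scored by enhanced luminescence from CYP3A4 conversion of luciferin-PPXE (25uM, equal to KM) to luciferin, after 60 min at RT with an NADPH-regenerating system.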
Sequence of Cytochrome P450 3A4 (Homo sapiens) (P08684 whole entry, looked up): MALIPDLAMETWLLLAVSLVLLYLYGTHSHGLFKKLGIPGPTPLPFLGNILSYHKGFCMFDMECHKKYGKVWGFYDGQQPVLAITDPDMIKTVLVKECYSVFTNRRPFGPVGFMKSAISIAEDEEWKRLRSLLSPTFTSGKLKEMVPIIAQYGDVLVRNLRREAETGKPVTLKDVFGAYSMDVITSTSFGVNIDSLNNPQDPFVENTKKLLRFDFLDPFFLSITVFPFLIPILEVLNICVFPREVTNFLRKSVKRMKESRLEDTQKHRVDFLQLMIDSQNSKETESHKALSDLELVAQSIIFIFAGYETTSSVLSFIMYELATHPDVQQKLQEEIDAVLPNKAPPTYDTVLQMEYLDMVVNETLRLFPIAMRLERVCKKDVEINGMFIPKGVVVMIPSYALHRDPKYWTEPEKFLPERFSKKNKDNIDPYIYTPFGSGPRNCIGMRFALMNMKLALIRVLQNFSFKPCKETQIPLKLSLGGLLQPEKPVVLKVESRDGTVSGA

The nature of assay [11]: qHTS Assay for Lipid Storage Modulators (AID 1519; calls by dose curve). Particulars: Drosophila S3 cells, BODIPY lipid droplet/cell ratio, laser cytometry, cells loaded with oleic acid; for activity change, negative = inhibition: at 57.5 µM (top of the series). In outline: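 Cells seeded at 5,000 per well were treated with compounds over a concentration series and loaded with oleic acid (400 uM, as added). Lipid droplet fluorescence (488 nm excitation, 500-530 nm channel) was read by laser-scanning cytometry and normalized to 20 uM Triacsin C.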

The target of assay [12] is Dual specificity protein kinase CLK4 (Homo sapiens) (UniProt Q9HAZ1). Description: qHTS Assay for Inhibitors of CDC-like Kinase 4 (ADP-Glo Assay) (AID 1771). Note: nearly all actives have a fitted effect of over 70% in size. Note: potency is the fitted concentration of half-maximal effect. As to conditions: recombinant CLK4, ADP-Glo luminescence; series mostly up to 80 µM. In outline: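 25 nM Clk4, 100 uM RS peptide, 1 uM ATP (final); 2 mM MgCl2, 0.5 mM EGTA, 2.5 mM DTT, 0.01% Triton X-100; 1 hr RT. ADP-Glo readout: ATP depletion 45 min, conversion/luciferase 30 min, luminescence.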
Sequence of Dual specificity protein kinase CLK4 (Homo sapiens) (Q9HAZ1 whole entry, looked up): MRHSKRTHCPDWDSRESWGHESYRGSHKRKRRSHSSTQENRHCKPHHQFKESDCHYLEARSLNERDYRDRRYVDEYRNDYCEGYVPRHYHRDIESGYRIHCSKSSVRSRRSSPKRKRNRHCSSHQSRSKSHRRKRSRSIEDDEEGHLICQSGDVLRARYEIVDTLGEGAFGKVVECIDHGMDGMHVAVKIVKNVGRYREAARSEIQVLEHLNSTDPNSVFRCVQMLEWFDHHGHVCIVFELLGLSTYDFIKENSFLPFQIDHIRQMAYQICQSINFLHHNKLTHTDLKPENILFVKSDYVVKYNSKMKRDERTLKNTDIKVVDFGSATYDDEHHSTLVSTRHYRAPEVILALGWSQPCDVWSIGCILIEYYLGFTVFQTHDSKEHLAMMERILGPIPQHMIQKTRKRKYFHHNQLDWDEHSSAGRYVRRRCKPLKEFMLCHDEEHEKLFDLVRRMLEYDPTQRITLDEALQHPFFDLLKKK

Assay [13] shares this target. Description: qHTS Assay for Inhibitors of CDC-like Kinase 4 (ADP-FP Assay) (AID 1795). Note: nearly all actives have a fitted effect of over 60% in size. Note: potency is the fitted concentration of half-maximal effect. As to conditions: Transcreener ADP fluorescence polarization; series mostly up to 50 µM. In outline: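 Inhibition of ADP formation by 6.25 nM Clk4 is measured using 1 uM ATP and 100 uM RS repeat peptide over one hour. Produced ADP displaces a fluorescent tracer from antibody, lowering polarization.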

For assay [14], the target named is Ubiquitin carboxyl-terminal hydrolase 1 (Homo sapiens) (UniProt O94782). As to the kind of experiment: Inhibitors of USP1/UAF1: Pilot qHTS (AID 504865).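 Note: rhodamine fluorescence freed from ubiquitin-rhodamine substrate followed over time; top concentration of the series differs between compounds; % is set by controls: 0 for no effect and ±100 for the full control effect; nearly all actives have a fitted effect of over 35% in size.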 As to conditions: purified USP1/UAF1, Ub-rhodamine cleavage fluorescence; series mostly up to 54.9 µM. In outline: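 Kinetic fluorescence assay: 1nM USP1/UAF1, 15 min compound preincubation, then 150nM Ub-Rho; 480/540 nm.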
Sequence of Ubiquitin carboxyl-terminal hydrolase 1 (Homo sapiens) (O94782 whole entry, looked up): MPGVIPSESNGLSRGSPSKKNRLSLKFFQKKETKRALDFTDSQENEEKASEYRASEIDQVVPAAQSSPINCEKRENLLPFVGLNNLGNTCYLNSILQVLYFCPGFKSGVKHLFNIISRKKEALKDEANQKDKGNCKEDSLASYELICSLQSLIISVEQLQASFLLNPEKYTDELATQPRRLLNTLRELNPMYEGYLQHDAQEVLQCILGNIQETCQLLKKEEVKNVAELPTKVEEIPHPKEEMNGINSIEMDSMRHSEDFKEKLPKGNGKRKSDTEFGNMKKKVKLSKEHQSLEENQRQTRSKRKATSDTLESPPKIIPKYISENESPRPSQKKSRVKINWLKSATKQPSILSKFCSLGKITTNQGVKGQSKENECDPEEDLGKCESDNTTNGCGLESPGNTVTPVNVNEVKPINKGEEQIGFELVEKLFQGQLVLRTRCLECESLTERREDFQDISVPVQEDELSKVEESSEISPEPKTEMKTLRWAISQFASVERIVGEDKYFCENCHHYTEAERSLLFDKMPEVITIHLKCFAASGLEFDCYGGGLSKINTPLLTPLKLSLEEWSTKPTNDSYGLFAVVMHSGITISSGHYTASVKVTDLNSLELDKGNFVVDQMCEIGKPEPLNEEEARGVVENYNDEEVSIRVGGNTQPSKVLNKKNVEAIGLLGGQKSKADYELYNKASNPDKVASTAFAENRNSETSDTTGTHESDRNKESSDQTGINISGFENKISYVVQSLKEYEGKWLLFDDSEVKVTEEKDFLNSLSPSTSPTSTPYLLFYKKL

For assay [15], the target named is Dual specificity protein kinase CLK4 (Homo sapiens) (UniProt Q9HAZ1). Description: qHTS Assay for Inhibitors of CDC-like Kinase 4 (Kinase-Glo Assay) (AID 1770). Note: nearly all actives have a fitted effect of over 65% in size. Note: potency is the fitted concentration of half-maximal effect. Particulars: recombinant Clk4, Kinase-Glo ATP depletion luminescence; series mostly up to 66.7 µM. The method, boiled down:
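Inhibition was judged from remaining ATP, measured by Ultra-Glo luciferase bioluminescence after Clk4 (25 nM) had acted on RS peptide at 1 uM ATP for 4.5 hours, room temperature.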

Assay [16] deals with Cytochrome P450 3A4 (Homo sapiens) (UniProt P08684). Description: qHTS Assay for Inhibitors and Substrates of Cytochrome P450 3A4 (AID 884). Note: potency is the fitted concentration of half-maximal effect; nearly all actives have a fitted effect of over 50% in size. Particulars: recombinant CYP3A4, Luciferin-PPXE luminescence; series mostly up to 57.1 µM. In outline: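 Luminescent readout of luciferin produced by CYP3A4 (20 nM) dealkylation of Luciferin-PPXE, 25 uM (its KM). NADPH-driven reaction ran 60 min at RT after 10 min compound preincubation; data scaled to 57 uM ketoconazole as 100% inhibition.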

Assay [17] is described as follows: qHTS Assay for Identification of Small Molecule Agonists for Hypoxia Response Element Signaling Pathway (AID 914; active = well fitted activation curve with a large enough effect in the signal ratio, with a control signal flat, not every such curve was filed as active; the % refers to the signal ratio; note: potency is the fitted concentration of half-maximal effect). As to conditions: ME-180 (cervical carcinoma) HRE-bla reporter, beta-lactamase ratio, CoCl2, 17 h; activation: stronger effect = higher value. In outline: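 Read-out: CCF4 FRET ratio of 460nm to 530nm emission (excitation 405nm) after 2.5 hours at room temperature, taken from HRE-bla ME-180 cells that had been exposed to compound and EC50 CoCl2 for 17 hours.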

Where [18] appears, read: measured here: cell count channel max response.
The mark [19] stands for this setting: measured here: lipid channel max response.

Molecules are shown by their SMILES. Results filed as inconclusive are left out. Calls of active or inactive are those of the source. Unless noted, calls come from the whole dose curve; as a rule, active = well fitted curve in the direction sought with a large enough effect; inconclusive = small, poorly fitted or top-dose-only effect, or another doubt; inactive = no such curve, though single readings can be large; an effect the other way counts as inactive or inconclusive. Bounds are passed on as bounds.

Sequence of Cytochrome P450 1A2 (Homo sapiens) (P05177 whole entry, looked up): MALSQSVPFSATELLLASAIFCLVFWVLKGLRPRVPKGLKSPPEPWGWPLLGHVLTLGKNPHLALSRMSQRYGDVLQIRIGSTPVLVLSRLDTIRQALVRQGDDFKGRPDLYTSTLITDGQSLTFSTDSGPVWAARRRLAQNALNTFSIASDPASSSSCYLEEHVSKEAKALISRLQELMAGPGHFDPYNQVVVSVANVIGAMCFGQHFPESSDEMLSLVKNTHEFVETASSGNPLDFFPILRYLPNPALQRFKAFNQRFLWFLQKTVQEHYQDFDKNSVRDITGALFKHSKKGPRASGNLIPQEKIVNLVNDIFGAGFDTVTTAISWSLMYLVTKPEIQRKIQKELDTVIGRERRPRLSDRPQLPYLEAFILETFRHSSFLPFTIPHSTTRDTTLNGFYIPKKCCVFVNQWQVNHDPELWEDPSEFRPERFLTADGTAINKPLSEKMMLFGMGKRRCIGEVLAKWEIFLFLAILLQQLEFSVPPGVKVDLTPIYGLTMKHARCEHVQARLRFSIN
Sequence of Glucocorticoid receptor (Homo sapiens) (P04150 whole entry, looked up, the tested form may be a part): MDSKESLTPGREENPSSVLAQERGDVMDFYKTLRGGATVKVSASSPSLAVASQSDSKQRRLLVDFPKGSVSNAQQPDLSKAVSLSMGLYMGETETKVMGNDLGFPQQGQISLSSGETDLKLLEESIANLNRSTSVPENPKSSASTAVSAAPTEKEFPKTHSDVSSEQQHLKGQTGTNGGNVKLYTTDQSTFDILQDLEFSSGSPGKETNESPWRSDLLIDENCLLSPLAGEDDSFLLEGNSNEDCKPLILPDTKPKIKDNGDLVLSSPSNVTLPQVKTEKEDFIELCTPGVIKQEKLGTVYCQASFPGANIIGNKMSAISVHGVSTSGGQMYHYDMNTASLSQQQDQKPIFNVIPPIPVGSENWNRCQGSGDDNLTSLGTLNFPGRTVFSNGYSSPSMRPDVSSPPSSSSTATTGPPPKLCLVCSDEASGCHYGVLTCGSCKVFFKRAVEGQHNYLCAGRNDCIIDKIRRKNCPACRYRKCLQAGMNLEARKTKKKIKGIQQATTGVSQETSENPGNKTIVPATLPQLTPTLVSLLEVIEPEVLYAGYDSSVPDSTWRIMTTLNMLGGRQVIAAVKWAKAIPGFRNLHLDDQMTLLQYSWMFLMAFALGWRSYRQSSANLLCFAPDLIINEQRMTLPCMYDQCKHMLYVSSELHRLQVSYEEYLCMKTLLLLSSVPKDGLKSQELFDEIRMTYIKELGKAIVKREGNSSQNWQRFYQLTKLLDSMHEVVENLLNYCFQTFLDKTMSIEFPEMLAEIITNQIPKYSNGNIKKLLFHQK

For `COc1ccc(-n2c(=O)c(CCc3ccccc3)nc3cnc(N4CCN(C)CC4)nc32)cc1`, the Potency in assay [1] is > 11.4 µM (inactive); in assay [6], > 9.22 µM (inactive); in [7] it was > 46 µM (inactive). In addition, the activity change, negative = inhibition is -22.3% (inactive) in assay [2], -24% (inactive) in [4] and 2.13% (inactive) in assay [11]. In addition, the Potency entry in assay [3], in assay [8], in [9], in [10], in [12] and in assay [13] was “inactive” in each case. The Potency entry in assay [14] is “inactive”. In addition, the activity, negative = inhibition in [5] was -10.4% (inactive). Moreover, the values for the max response in assay [11] (setting [18]) and in assay [11] (setting [19]) were 12.7% and 12.5%, respectively.

For `COc1cccc(Cn2c(=O)c(-c3cc(F)cc(F)c3)nc3cnc(N4CCNCC4)nc32)c1`, the Potency was > 11.4 µM (inactive) in assay [1], > 9.22 µM (inactive) in assay [6] and > 46 µM (inactive) in assay [7]. In addition, the activity change, negative = inhibition was 117% [activator] (active) in [2], 225% [activator] (active) in [4] and -13.2% (inactive) in [11]. Further, the Potency entry in assay [3], in assay [9], in [10], in assay [15] and in assay [12] was “inactive” in each case. Further, the max response in assay [11] (setting [18]) was -15.6%; in [11] (setting [19]), -28.1%.

In the case of `Cc1noc(C)c1-c1nc(NC2CCNCC2)c2ccccc2n1`, the activity change, negative = inhibition is 34.4% (inactive) in [2], 26.2% (inactive) in assay [4] and 4.9% (inactive) in assay [11]. Further, the Potency in [3] was 5.01 µM (active); in assay [6], > 46 µM (inactive); in assay [7], > 46 µM (inactive); in assay [15], 25.1 µM (active); in assay [12] it was 28.2 µM (active). Further, the activity, negative = inhibition in assay [5] was 6.06% (inactive). Further, the Potency result in assay [8], in [9] and in [14] was “inactive” throughout. The max response in assay [11] (setting [18]) was 11.4%; in assay [11] (setting [19]), 12.7%.

Take `COc1ccccc1CNc1ncnc2ccc(-c3ccoc3)cc12`: the Potency was 2.51 µM (active) in [3]; > 46 µM (inactive) in assay [6]; > 46 µM (inactive) in assay [7]; 0.251 µM (active) in assay [15]; 0.316 µM (active) in assay [12]; 141 nM (active) in assay [13]. Moreover, the activity change, negative = inhibition was -7.72% (inactive) in assay [4] and -10.7% (inactive) in [11]. For the same compound, the activity, negative = inhibition in [5] was -21.5% (inactive). Besides, the Potency result in [8], in [10] and in [14] was “inactive” throughout. Also, the max response worked out at 20% in assay [11] (setting [18]) and 4.99% in [11] (setting [19]).

Consider `FC(F)(F)c1ccccc1-c1cncnc1NCCN1CCOCC1`, for which the Potency is > 11.4 µM (inactive) in [1]; 2.51 µM (active) in [3]; > 46 µM (inactive) in assay [6]; > 46 µM (inactive) in [7]; 794 nM (active) in assay [16]; 2.51 µM (active) in [17]. For the same compound, in assay [5], the activity, negative = inhibition is -11.6% (inactive). Also, the Potency entry in assay [8], in assay [9], in assay [10], in assay [15], in assay [13] and in assay [14] was “inactive” throughout. In addition, the activity change, negative = inhibition in assay [11] was -3.84% (inactive). The max response is 15.3% in assay [11] (setting [18]) and 13.3% in assay [11] (setting [19]).

On to `COc1cccc(Nc2ncc3nc(C)c(=O)n(C[C@H]4CCCO4)c3n2)c1`, for which the Potency was > 11.4 µM (inactive) in assay [1]; > 9.22 µM (inactive) in [6]; > 46 µM (inactive) in assay [7]; 12.6 µM (active) in assay [15]; 17.8 µM (active) in [12]. Further, the activity change, negative = inhibition in assay [2] was -22.6% (inactive); in assay [4] it was 8.96% (inactive); in assay [11], -3.96% (inactive). For the same compound, the activity, negative = inhibition in assay [5] was -10.3% (inactive). The Potency result in [8], in [9] and in assay [14] was “inactive” throughout. The figures for the max response in assay [11] (setting [18]) and in assay [11] (setting [19]) were -4.6% and -7.75%, respectively.

The record behind these values is PubChem BioAssay (NCATS).
